Screening results as filed in PubChem BioAssay.
ST2 inh – inhibitors of human ST2 (IL1RL1) binding to IL-33; AlphaLISA ST2-Fc/biotin-IL-33 interaction, 1 h; inhibition, % for hits at 17 µM; 78,000 compounds, 2.3% hits; in the data active = inhibition above about 30%
Target sequence (Q01638 whole entry, looked up): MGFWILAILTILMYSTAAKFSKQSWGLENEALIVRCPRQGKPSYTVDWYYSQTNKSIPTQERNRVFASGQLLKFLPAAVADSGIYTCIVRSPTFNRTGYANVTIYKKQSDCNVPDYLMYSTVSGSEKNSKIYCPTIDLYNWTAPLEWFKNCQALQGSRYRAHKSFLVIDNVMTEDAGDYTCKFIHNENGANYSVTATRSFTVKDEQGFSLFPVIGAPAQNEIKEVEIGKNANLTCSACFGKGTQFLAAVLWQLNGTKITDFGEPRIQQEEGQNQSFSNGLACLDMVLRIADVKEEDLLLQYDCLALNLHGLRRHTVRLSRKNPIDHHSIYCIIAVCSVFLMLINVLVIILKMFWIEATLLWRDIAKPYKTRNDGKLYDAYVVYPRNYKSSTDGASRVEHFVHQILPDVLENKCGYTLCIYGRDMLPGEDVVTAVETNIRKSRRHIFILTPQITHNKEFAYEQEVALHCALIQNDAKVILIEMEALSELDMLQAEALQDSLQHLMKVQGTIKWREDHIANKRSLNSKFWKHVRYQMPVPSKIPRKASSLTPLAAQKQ
Numbers stand for hits; 0 = inactive. This is one part of a sample in which hits are shown more often than they occur.

SMILES | ST2 inh
O=C(C1CC1)N1CCc2cc(S(=O)(=O)N3CCCC3)ccc21 | 0
Cc1nn(CC(=O)N2CCc3[nH]nc(C(C)C)c3C2)c(=O)c2ccccc12 | 0
CCc1cccc(C)c1NC(=O)c1ccc(C)c(Cl)c1 | 0
COc1ccccc1C=C1C(=O)OC(C)(c2ccccc2)OC1=O (stereo not drawn) | 0
C=CCNc1nc(-c2ccc([N+](=O)[O-])cc2)nc2ccccc12 | 0
COc1ccc2nc3oc(C(=O)NCCC(C)C)cc3cc2c1 | 0
Cc1ccc(Cl)cc1N1CCN(C(=O)C(NS(=O)(=O)c2cccs2)C(C)C)CC1 (stereo not drawn) | 0
CC(=O)Nc1sc2c(c1C#N)CCCC2 | 0
Cc1ccc(C)n1-c1cccc(C(=O)O)c1 | 96.0%
COc1ccc(OC)c(S(=O)(=O)NC2CCCCC2C)c1 (stereo not drawn) | 0
COc1cccc(NC(=O)/C(C#N)=C\c2cn(Cc3cccc(C)c3)c3ccccc23)c1 | 33%
Cc1ccc(-c2nnc(-c3nc(N(C)Cc4ccccc4)c4ccccc4n3)o2)cc1 | 0
O=C(CSc1nnc2sc3ccccc3n12)Nc1c(Cl)cccc1Cl | 0
O=C(N[C@H]1C[C@H]2C(=O)NC[C@@H](CCC(=O)N3CCN(c4ccccc4)CC3)N2C1)C1CC1 | 0
COCCNC(=O)[C@@H](C)[C@@H]1CC[C@@]2(C)CC[C@H](NC(=O)C3CC3)[C@@H](C)[C@@H]2[C@H]1O | 0
O=C(c1cnc(Nc2ccc(F)cc2)c2ccccc12)N1CCCC1 | 0
COC(C(=O)NCc1c(C)ncc2c1CCN(C(=O)/C=C/c1cccc(F)c1)C2)c1ccccc1 (stereo not drawn) | 0
COc1ccccc1CNc1ccc2c(c1)ncn2C(C)(C)C | 0
Nc1nnc(/C=C/c2cccc([N+](=O)[O-])c2)s1 | 0
Cc1ccc(NC(=O)c2ccc(F)cc2)c(Br)c1 | 0
C=CCOC(=O)C1=C(C)N=C2SCCC(=O)N2C1c1cccc(Br)c1 (stereo not drawn) | 0
O=C(O)c1cccc(NC(=O)c2ccc(-c3ccccc3)cc2)c1 | 0
COc1ccc(-c2[nH]c3ccccc3c2C(C[N+](=O)[O-])c2ccco2)cc1 (stereo not drawn) | 0
CCCCN(C)c1nc(-c2ccc([N+](=O)[O-])cc2)nc2ccccc12 | 39%
CCOc1ccc(CC2SC(N)=NC2=O)cc1 (stereo not drawn) | 0
SMILES | ST2 inh
CCC(=O)N1CCN(c2ccc(F)cc2[N+](=O)[O-])CC1 | 0
CCC(=O)c1ccccc1NC(=O)c1ccccc1Br | 0
O=C1[C@@H]2C3c4ccccc4C(Br)(c4ccccc43)[C@@H]2C(=O)N1c1ccc([N+](=O)[O-])cc1 | 34.0%
Cc1ccc(S(=O)(=O)N2CCN(c3nc(C)cc(N4CCOCC4)n3)CC2)cc1 | 0
CC(C)(C)c1ccc(S(=O)(=O)N2CCCCC2C(=O)O)cc1 (stereo not drawn) | 0
CN(C)c1ccc(/C=C/c2nc(=O)c3ccccc3o2)cc1 | 55.0%
COCc1cc(C)n(CC(=O)c2ccccc2)c(=O)c1C#N | 0
C=CCn1cc(C(=O)NCC2CCCO2)c(=O)c2cc(S(=O)(=O)N(CC)CC)ccc21 (stereo not drawn) | 0
COc1ccc2cc3cc(C(=O)Nc4ccc(F)cc4F)oc3nc2c1 | 0
c1cncc(CNc2c3ccccc3nc3ccccc23)c1 | 0
C=CCc1cc(OC)c(O)c(-c2cc(CC=C)cc(OC)c2O)c1 | 41%
Cc1ccc(O)c(N=Cc2cc(Cl)cc(Cl)c2O)c1 | 0
CCOC(=O)C1CCN(C(c2ccccc2)c2sc3nc(C)nn3c2O)CC1 (stereo not drawn) | 0
O=C(c1cccc(Cl)c1)N1CCN=C1SCc1cccnc1 | 0
Cc1cc(Cl)ccc1OCC(=O)Nc1nc2ccccc2[nH]1 | 0
CC(NC(=O)c1cc(-c2ccc3c(c2)OCO3)on1)c1ccccc1 (stereo not drawn) | 0
O=S(=O)(Nc1ccc(Oc2ccccc2)cc1)c1ccc(Cl)cc1 | 0
O=C(Cn1nnc(-c2ccccc2F)n1)Nc1ccccc1F | 0
CCOc1ccccc1NC(=O)c1cc2cc3ccc(OC)cc3nc2o1 | 0
O=C(Nc1c[nH]c(=O)[nH]c1=O)c1ccc(Oc2ccc(C(=O)Nc3c[nH]c(=O)[nH]c3=O)cc2)cc1 | 36.0%
CCOC1=CC(c2ccc(F)cc2)Oc2ccccc21 (stereo not drawn) | 0
O=C1C=C(Nc2ccc(Cl)cc2)C(=O)N1c1ccccc1 | 0
COc1ccc(CN2CCCN(CC(=O)Nc3ccc(C)cc3C)S2(=O)=O)cc1 | 0
COc1ccc(C2=NN(C(=O)c3ccc(Br)o3)C(c3ccc(C)cc3)C2)cc1OC (stereo not drawn) | 0
C[C@@H]1CC[C@@]2(C)C(CO)=CCC[C@@H]2[C@@]1(C)CC/C(=C/C(=O)O)CO | 36.0%
SMILES | ST2 inh
Cc1cccc(C2=N/C(=C\c3ccc(C)o3)C(=O)O2)c1 | 53%
COc1ccc(/C=C(\C#N)c2nc3ccc(C)cc3[nH]2)cc1O | 46.0%
N#Cc1ccccc1N1C(=O)Nc2cc(Cl)c(Cl)cc2N1O | 0
CCCCN(CC)CCCNC(=O)c1cc2cc3ccc(OC)cc3nc2o1 | 0
COc1ccccc1CNCc1ccc(OC)c(OCc2ccccc2)c1 | 0
CCN1CCN(Cc2ccc(N(CC)CC)cc2)CC1 | 58.0%
CCC(=O)NCCCc1nc2ccccc2[nH]1 | 0
COc1cc2[nH]c(=O)n(CCCC(=O)N3CCN(c4ccccn4)CC3)c(=O)c2cc1OC | 0
COc1ccc(S(=O)(=O)N2CCN(c3nc(C)cc(Nc4ccccc4)n3)CC2)cc1C | 34%
C=CCc1cc(C=C2C(=O)c3ccccc3C2=O)cc(OC)c1OCC(=O)O | 0
Cc1ccc(Nc2cc(C)nc(N3CCN(S(=O)(=O)c4c(C)cc(C)cc4C)CC3)n2)cc1 | 0
COc1ccc2nc3oc(C(=O)Nc4cc(Cl)ccc4OC)cc3cc2c1 | 0
CCOc1cc(/C=C2\NC(=O)N(Cc3ccc(Cl)cc3)C2=O)ccc1OCC(N)=O | 0
CCC(=O)Nc1cccc(C(=O)N(C)CC2(CO)CCC2)c1 | 0
CSc1cccc(NC(=O)CS(=O)(=O)c2cccc3nsnc23)c1 | 0
CC(=O)Oc1ccc(N2C(=O)C3C4c5ccccc5C(C)(c5ccccc54)C3C2=O)cc1 (stereo not drawn) | 0
Cc1ccc(-n2[nH]c(=O)c(C3=c4ccccc4=NC3=O)c2O)cc1Cl | 0
Clc1ccccc1N1CCN(Cc2ccsc2)CC1 | 0
CC1=C(C(=O)OC(C)C)C(c2c(O)ccc3ccccc23)NC(=O)N1C (stereo not drawn) | 0
O=C(Nc1ccccc1C(=O)O)c1ccc(S(=O)(=O)N2CCCCC2)cc1 | 0
COc1ncc(CN2C[C@H](N)C[C@H]2C(=O)NC(C)C)cn1 | 0
CSc1ccc(C(Nc2ccccn2)c2ccc3cccnc3c2O)cc1 (stereo not drawn) | 33.0%
COc1ccc2cc(-c3nc4ccccc4[nH]3)c(=Nc3ccc(C(N)=O)cc3)oc2c1 | 35%
CCC(C)n1c(=N)c(C#N)cc2c(=O)n3ccccc3nc21 (stereo not drawn) | 39%
C=CCOc1ccc(/C=C2\SC(=O)N(CC(=O)N3CCOCC3)C2=O)cc1OC | 40%
Cn1c(=O)c2c(nc(NC3CCCCC3)n2Cc2cccc(Cl)c2)n(C)c1=O | 0
